# Sfp PPTase inh: Sfp phosphopantetheinyl transferase inhibition. Biochemical Sfp PPTase activity, qHTS. Potency, µM, without a hit: largest response in the series, negative = inhibition, actives largely listed as inhibitors. 310,000 tested, 3.5% active;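 further: the enzyme is Sfp with the accession as filed and its product quenches rhodamine fluorescence; 0% = enzyme reaction without inhibitor and -100% = no enzyme wells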
#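 Step 1, compound plus 15 nM Sfp-PPTase, 15 min, room temperature. Step 2, add rhodamine-CoA (5 uM) and BHQ-2-YbbR (12.5 uM). Step 3, read 525/598 nm fluorescence at 0 and 30 min.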
# HP1b binding inh: HP1-beta chromodomain-methylated histone interaction inhibition; P83916; AlphaScreen HP1-beta / biotin-H3K9me3 peptide binding; Potency, µM (top dose mostly 114 µM), inactives show top-dose activity change, negative = inhibition, actives largely listed as inhibitors; 390,000 tested, 0.56% active; AID 540317; further: nearly all actives have a fitted effect of over 70% in size
#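 AlphaScreen: HP1-beta (50 nM) preformed 30 min with biotin-H3(1-18)K9me3 peptide (50 nM) in PBS pH 7.4, 0.01% Tween-20. Compound added for 30 min at RT, then streptavidin donor/nickel chelate acceptor beads (10 ug/mL) for 30 min.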
# G9a inh: G9a (human) methyltransferase inhibition | Potency, µM (top dose mostly 102 µM), without a hit: top-dose activity, negative = inhibition, most hits filed as inhibitors | G9a H3K9 monomethylation, AlphaScreen, 2 h | Q96KQ7 | AID 504332 | 350,000 tested, 8.8% active; further: on the % scale 0 is the no-effect control and ±100 the full control effect; nearly all actives have a fitted effect of over 75% in size
#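 Step 1: enzyme (final 20 nM) with compound, 15 min RT. Step 2: substrate peptide 500 nM and SAM 20 uM, 2 h RT. Step 3: anti-H3K9me1 antibody and AlphaScreen beads, 10 min, then plate read.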
# 12-LOX inh: blocks human arachidonate 12S-lipoxygenase. Potency, µM (series often up to 108 µM), without a hit: at the highest dose activity change, negative = inhibition, most hits filed as inhibitors. purified 12hLO, xylenol orange hydroperoxide absorbance. P18054. 580,000 tested, 1.1% active. AID 1671190; further: on the % scale 0 is the no-effect control and ±100 the full control effect
#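 Hydroperoxide product was detected by ferrous iron/xylenol orange as the 573 to 405 nm absorbance ratio. Arachidonic acid at 40 uM (final) was turned over for 30 min at room temperature by 150 nM human 12hLO, pH 7.0 Hepes buffer, after 15 min compound preincubation.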
# BAZ2B block: BAZ2B (human) inhibition. Q9UIF8. 360,000 tested, 4.4% active. Potency, µM (doses to about 114 µM), without a hit: at the highest dose activity change, negative = inhibition, usual class: inhibitors. AlphaScreen BAZ2B-H3K14Ac peptide displacement; further: on the % scale 0 is the no-effect control and ±100 the full control effect; nearly all actives have a fitted effect of over 60% in size
#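 BAZ2B 50 nM plus b-H3(5-23)K14Ac 50 nM, PBS pH 7.4/0.01% Tween-20, 30 min RT; compound added (max 110 uM), 30 min RT; streptavidin donor/Ni-chelate acceptor beads 10 ug/mL final, 20 min dark; AlphaScreen read.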
# JMJD2A Tudor inh: inhibitors of human JMJD2A Tudor domain; AID 504339; 390,000 tested, 4.4% active; O75164; Potency, µM (series often up to 114 µM), without a hit: top-dose activity change, negative = inhibition, usual class: inhibitors; AlphaScreen JMJD2A-Tudor / H3K4me3 peptide binding; further: on the % scale 0 is the no-effect control and ±100 the full control effect; nearly all actives have a fitted effect of over 50% in size
# Target sequence (O75164 whole entry, looked up, the tested form may be a part): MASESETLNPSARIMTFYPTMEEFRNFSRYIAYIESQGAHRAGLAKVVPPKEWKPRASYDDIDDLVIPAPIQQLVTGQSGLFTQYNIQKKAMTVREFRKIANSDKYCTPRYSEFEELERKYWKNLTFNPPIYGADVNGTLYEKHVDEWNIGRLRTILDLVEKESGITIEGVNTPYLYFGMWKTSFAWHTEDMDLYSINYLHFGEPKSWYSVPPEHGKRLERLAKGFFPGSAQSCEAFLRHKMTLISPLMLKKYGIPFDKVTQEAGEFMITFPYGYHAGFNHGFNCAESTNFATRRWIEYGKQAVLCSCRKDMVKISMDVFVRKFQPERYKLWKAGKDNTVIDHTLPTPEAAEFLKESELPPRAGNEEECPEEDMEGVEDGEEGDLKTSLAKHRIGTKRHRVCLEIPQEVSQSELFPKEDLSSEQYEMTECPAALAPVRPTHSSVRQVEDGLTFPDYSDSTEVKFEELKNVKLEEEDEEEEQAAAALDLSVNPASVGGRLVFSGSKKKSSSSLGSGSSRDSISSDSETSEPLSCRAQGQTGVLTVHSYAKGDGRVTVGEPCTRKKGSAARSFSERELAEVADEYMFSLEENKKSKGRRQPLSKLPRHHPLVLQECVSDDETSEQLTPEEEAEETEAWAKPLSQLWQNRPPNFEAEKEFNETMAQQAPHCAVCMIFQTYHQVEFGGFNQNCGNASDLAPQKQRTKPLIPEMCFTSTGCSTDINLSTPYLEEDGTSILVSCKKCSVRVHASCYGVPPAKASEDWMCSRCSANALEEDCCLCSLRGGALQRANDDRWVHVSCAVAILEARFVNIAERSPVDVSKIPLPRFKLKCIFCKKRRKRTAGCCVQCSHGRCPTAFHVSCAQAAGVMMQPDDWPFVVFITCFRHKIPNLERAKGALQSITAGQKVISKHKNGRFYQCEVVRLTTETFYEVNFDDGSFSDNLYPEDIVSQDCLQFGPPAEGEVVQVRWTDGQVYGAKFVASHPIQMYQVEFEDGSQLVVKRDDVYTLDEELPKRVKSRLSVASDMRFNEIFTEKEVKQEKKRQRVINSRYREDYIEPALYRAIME
# Active calls of the source: *; u = inconclusive; x = not tested or not shown; [ ] = another dose, or the depositor's remark. A selection: hits, their analogues and other compounds. The true share with any hit is near 8.7%. The call rests on the fitted dose curve; in most records, active means well fitted curve in the direction sought with a large enough effect; inconclusive means small, poorly fitted or top-dose-only effect, or another doubt; inactive means no such curve, though single readings can be large; an effect the other way counts as inactive or inconclusive. Potency means the concentration at half of the fitted maximal effect.
SMILES,Sfp PPTase inh,HP1b binding inh,G9a inh,12-LOX inh,BAZ2B block,JMJD2A Tudor inh
Cc1ccccc1C(=O)NCCc1c[nH]c2ccc(Cl)cc12,x,x,x,-7.0%,x,x
C=CCC1CCC/C(=N\NS(=O)(=O)c2ccc(C)cc2)C1 (configuration not stated),-5.1%,37.4%,25.1µM*,u,-4.3%,-6.2%
O=C(COc1ccc(S(=O)(=O)NC2CCCCC2)cc1)NCc1ccccc1,x,x,x,9.8%,x,x
Cc1ccc(N/N=C/c2cccnc2)cc1,-14.9%,u,u,39.8µM*,u,u
COC(=O)Nc1ccc(S(=O)(=O)N2CCN(C)CC2)cc1,24.6%,21.9%,u,-4.6%,4.3%,79.4µM*
CCOC(=O)N1CCN(C(=O)c2ccc3c(c2)N(CC)CCS3)CC1,50.1µM*,35.7%,35.5µM*,u,-7.3%,-13.6%
CC(C)(C)c1ccc(C(=O)N/C(=C\c2ccco2)C(=O)Nc2ccccc2C(=O)O)cc1,50.1µM*,-2.2%,u,31.6µM*,10.0%,-35.9%
Cc1ccc(Nc2c(-c3ccc(C)o3)nc3cccc(C)n23)cc1,x,u,17.8µM*,44.7µM*,25.1µM*,44.7µM*
COc1ccc(N2CCN(Cc3oc(CO)cc(=O)c3O)CC2)cc1,6.8%,45.5%,u,u,u,u
O=S1(=O)CC(O)C(NCc2ccco2)C1 (configuration not stated),7.4%,16.0%,-10.3%[59 µM],-17.0%,0.1%,7.2%
CCCCN(C(=O)c1cc(Cl)nc2ccccc12)c1c(N)n(CC(C)C)c(=O)[nH]c1=O,x,x,x,-7.0%,x,x
Cc1nc2c(c(-c3ccc(O)cc3)n1)CN(C(=O)c1ccccc1Cl)CC2,x,x,x,23.1%,x,x
O=C(Nc1cccc(F)c1)/C(=C\c1ccco1)NC(=O)c1cccs1,56.2µM*,-23.7%,u,u,-2.5%[57.1 µM],-18.3%[57.1 µM]
COc1ccc(NC(=O)Cc2cnc(-n3cccc3)s2)cc1,x,x,x,43.6%,x,x
Cc1nnc(NC(=O)c2cccc(S(=O)(=O)N3CC(c4ccccc4)CC3=O)c2)s1 (configuration not stated),20.3%,43.8%,50.1µM*,10.6%,6.1%,-7.7%
Cc1ccccc1NC(=O)Cn1cnc2c(oc3nc4c(cc32)CCCC4)c1=O,4.4%,33.1%,u,-20.1%,u,-10.6%
CCOc1ccc(CN2CCN(C(=O)c3ccccc3)CC2)cc1,-22.7%,u,u,u,u,-13.0%[11.4 µM]
CC(=O)c1cccc(NC(=S)N2CCN(S(=O)(=O)c3ccccc3)CC2)c1,-22.3%,u,44.7µM*,23.5%,-20.5%,-15.3%
O=C(Nc1ccc(C(=O)O)cc1)/C(=C\c1ccco1)NC(=O)c1ccccc1Cl,10.9%,u,-17.4%,u,u,-7.0%
COc1ccc(-c2cnc3[nH]cc(CC(N)=O)c3c2)cc1OC,x,x,x,2.6%[176 µM],x,x
CC(=O)c1cccc(NC(=O)CSc2nc3c(-c4ccccc4)c[nH]c3c(=O)n2C2CC2)c1,x,x,x,-9.5%,x,x
C[C@@]12O[C@@H](C[C@]1(O)CO)n1c3ccccc3c3c4c(c5c6ccccc6n2c5c31)CNC4=O,x,x,x,-14.0%[57.4 µM],x,x
N#Cc1cnn2c1NC1=C(C(=O)CCC1)C2c1ccccc1 (configuration not stated),x,x,x,19.1%,x,x
O=C(O)CSc1sc(=S)sc1SCC(=O)O,79.4µM*,-0.1%,44.7µM*,u,-29.2%,u
CCOC(=O)c1[nH]c(C)c(/C(O)=C2\C(=O)C(=O)N(CCN3CCOCC3)C2c2cccs2)c1C (configuration not stated),1.0%,12.2%,44.7µM*,0.0%,-8.1%,u
SMILES,Sfp PPTase inh,HP1b binding inh,G9a inh,12-LOX inh,BAZ2B block,JMJD2A Tudor inh
COC(=O)N/N=C(\C)c1ccc(Br)cc1,16.8%,18.8%,0.6%[59 µM],-6.7%,8.2%,-12.9%
Cc1cc(Nc2ccc(F)cc2C)n2nc(-c3ccco3)nc2n1,x,x,x,-13.5%,x,x
COc1ccccc1CNCc1cccc(Oc2ccccc2)c1,-13.1%,-8.7%,8.91µM*,-17.0%,25.1µM*,39.8µM*
C=CCn1c(SCc2ccccc2)nnc1-c1cccnc1,9.4%,1.6%,5.8%[12.7 µM],-20.4%,5.1%,-5.8%
COc1cccc(C(=O)N2CCCC(Nc3ccc(C)c(C)c3)C2)c1 (configuration not stated),0.7%,4.6%,22.4µM*,u,u,u
CCN(CC)c1ccc(NC(=O)c2cccn2-c2nnc(N3CCCCC3)s2)c(C)c1,x,u,u,u,31.6µM*,50.1µM*
Cc1ccc(CNC(=O)c2cc(=O)c3c(C)cc(C)cc3o2)cc1,x,x,x,-20.9%,x,x
O=C(CSc1nc2ccccc2n1S(=O)(=O)c1ccccc1)N1CCCC1,15.7%,24.8%,50.1µM*,-19.7%,1.5%,-2.1%
CC[C@@H]1[C@@H](NC(=O)CCc2c(C)nc3ncnn3c2C)[C@@H]2CCO[C@H]12,x,x,x,43.4%,x,x
O=C(CCN1C(=O)S/C(=C/c2ccccc2)C1=O)Nc1ccc(C(=O)O)c(O)c1,6.0%,19.2%,x,-11.6%,u,0.4%
CCOc1ccc(C(=O)c2ccc(Cl)cc2)cc1,x,x,x,2.7%,x,x
CCOC(=O)c1ccccc1OC(=O)CS(=O)c1ccccc1[N+](=O)[O-] (configuration not stated),0.7%,38.8%,39.8µM*,u,-34.8%,-13.3%
COc1ccc(CCN2C(=O)CC(C(N)=O)SC2=Nc2ccccc2)cc1 (configuration not stated),-5.9%,12.7%,u,0.0%,u,79.4µM*
O=C(NC1CC1)c1ccc(CN(C2CC2)S(=O)(=O)c2ccc3c(c2)CCCC3)cc1,x,x,x,0.0%,x,x
Cc1ccc(-c2csc3ncnc(SCc4ccc(C(=O)O)cc4)c23)cc1,50.1µM*,17.4%,x,u,50.1µM*,u
